Laboratory results: the supplement of paper PMC6555819

Assays:
Assay in all cases: PBM binding z-score (relative to random genomic background probes); higher = stronger binding; sequences stand for … in GC…GCGATTGACAGCGTAGAATGAAGG
[1] = system: PPARg:RXRa DBDmut IVT, anti-RXR (DBD mutation: RXRa K156A/R161A, NR concentration 270 nM, RXRa partner concentration 90 nM)
Method in brief: (§1)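 Ligand-free nuclear receptor dimers were bound for 1 h to custom Agilent 4×180K protein-binding microarrays. Detection used antibodies against each partner (one per run). Binding z-scores rest on regression-normalized fluorescence, with random background probes as the reference.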

[2] = system: PPARg:RXRa IVT, anti-PPARg (NR concentration 270 nM, RXRa partner concentration 90 nM)
Method in brief: as §1

[3] = system: PPARg DBDmut:RXRa IVT, anti-PPARg (DBD mutation: PPARg1 K132A/R137A, NR concentration 270 nM, RXRa partner concentration 90 nM)
Method in brief: as §1

[4] = system: PPARg DBDmut IVT, anti-PPARg (DBD mutation: PPARg1 K132A/R137A, NR concentration 270 nM)
Method in brief: as §1

[5] = system: PPARg homodimer (NR concentration 180 nM)
Method in brief: as §1

[6] = system: PXR:RXRa (NR concentration 270 nM, RXRa partner concentration 90 nM)
Method in brief: as §1

[7] = system: PXR homodimer (NR concentration 270 nM)
Method in brief: as §1

[8] = system: RARa:RXR (NR concentration 270 nM, RXRa partner concentration 90 nM)
Method in brief: as §1

[9] = system: RARa homodimer (NR concentration 270 nM)
Method in brief: as §1

[10] = system: RARb:RXRa (NR concentration 270 nM, RXRa partner concentration 90 nM)
Method in brief: as §1

| Sequence | PBM binding z-score [1] | PBM binding z-score [2] | PBM binding z-score [3] | PBM binding z-score [4] | PBM binding z-score [5] | PBM binding z-score [6] | PBM binding z-score [7] | PBM binding z-score [8] | PBM binding z-score [9] | PBM binding z-score [10] |
| --- | --- | --- | --- | --- | --- | --- | --- | --- | --- | --- |
| CGAACTGGGTCATCCAGGACAGTGAATACATTGA | 7.33 | 8.01 | 5.1 | 4.27 | 2.15 | 2.01 | 0.0976 | 3.11 | 0.785 | 3.21 |
| GCAGACAGGTGAAACGCAGGTCACTCAGGGTGGC | 0.839 | 1.6 | -0.584 | -0.0986 | 1.32 | 2.65 | -0.357 | 3.45 | -0.516 | 2.44 |
| CGTCCAAGGTCAATGATAGGTCAGTGAAAGCATT | 3.37 | 3.61 | 0.384 | -0.272 | 6.66 | 5.17 | 1.58 | 6.7 | 1.7 | 5.31 |
| GCTAGCAGGCAATTTGGGTCACTCAATGACGGGC | 2.45 | 2.92 | 0.145 | -1.09 | -0.111 | 0.273 | -0.523 | 1.08 | -0.688 | 0.971 |
| TCTTGTAGACCAAAGGTTAAGAAAGCCGAAGCCT | 2.06 | 3.9 | 0.87 | 0.749 | 0.811 | 1.58 | -0.8 | 2.39 | -0.178 | 2.03 |
| TTACCAAGGTGAAAGGTCGTTAATGCACGCCTTG | 2.25 | 4.95 | -0.238 | 0.567 | 1.27 | 3.35 | 0.236 | 4.98 | 0.00553 | 2.78 |
| TCAGACAGGTGAAGGTAACTCAAGTACGCAGTCG | 2.91 | 0.867 | 0.154 | -0.232 | 0.845 | 0.794 | 0.336 | 0.988 | 0.423 | 1.14 |
| GGAACGAGGGCAAAGTTGATAGCTTCTGTCGACG | 4.1 | 4.11 | 0.574 | 0.0846 | 0.712 | 0.96 | 0.104 | 1.34 | -0.449 | 2.14 |
| ACTAGCAGGCCAAGTTTGGGTCACGCAAACAAAG | 1.23 | 1.63 | -0.285 | -0.284 | 0.631 | 1.61 | -0.0621 | 2.51 | -0.0801 | 2.33 |
| TGAATGTGGTTATAAGATCAGGGAACGTTGCAAA | -0.328 | 0.343 | 0.967 | 1.11 | 0.749 | 0.00497 | 0.777 | -0.382 | 1.15 | 0.0382 |
| CGTCCAAGGTCAGAGAGGTCAGTGAGTGCCGAGT | 2.89 | 3.66 | -0.0729 | -0.219 | 3.93 | 6.23 | 12.6 | 5.43 | 2.9 | 5.37 |
| TCTAGTTGGTCACGGAGGTTACACACGACGGGTA | 2.33 | 2.95 | 0.625 | 0.671 | 1.64 | 1.53 | 0.58 | 1.77 | 0.623 | 2.42 |
| CCGACTGGGGCATAAGGTTTCCATAAGCCAGCCC | 3.04 | 2.38 | -1.41 | -1.66 | -0.419 | -0.536 | -0.762 | -0.479 | 0.00521 | 0.514 |
| GCTAGCAGGCCATTTGGGTGACTCAATGACGGGC | 1.46 | 0.949 | -0.802 | -0.751 | -0.989 | -0.366 | -0.793 | -0.229 | -1.01 | 0.0482 |
| ATCGAAAGGTCGTGAGGCGAGTATACAGAAAGGC | 0.466 | 1.91 | 1.82 | 1 | 1.5 | 2.96 | 0.0504 | 3.69 | 0.41 | 4.1 |
| CGTACAAGGTCAATGCTAGGTCAGTGAAAGCATT | 4.05 | 4.92 | 0.909 | 0.378 | 5.84 | 5.07 | 2.03 | 6.46 | 2.18 | 5.33 |
| CCTTACGGGTCACTCCCGGTTATAGCATCGGAGT | 2.29 | 3.2 | -0.351 | 0.418 | 2.11 | 3.32 | 0.36 | 3.34 | 1.06 | 3.65 |
| CGAACTAGGTCATTGACAGGACTGTGAATAGTAA | 7.96 | 8.16 | 2.42 | 3.75 | 1.48 | 1.11 | 0.155 | 1.81 | -0.0382 | 3.43 |
| CGTCCAAGGTCAGAGAGGTCAGAGAATGCCGAGT | 2.84 | 3.53 | 0.0352 | -0.116 | 4.06 | 6.31 | 11.8 | 5.66 | 1.75 | 5.18 |
| ACTCGGAGGACAAAGGTCAGAGCCACGCCAGTGA | 0.449 | 3.88 | 0.243 | 0.0578 | 3.83 | 4.03 | 0.202 | 5.5 | 1.68 | 4.73 |
| AGAACGAGGGCAAAGAGTTGATAGCACGGGTGGC | 3.36 | 2.41 | 0.499 | -0.21 | 0.413 | 1.77 | 4.76 | 0.09 | -0.299 | 2.11 |
| CCTACTGGGCAACGAAAGGTCATTGATTCAGTGA | 2.25 | 2.56 | -0.412 | 0.102 | 3.81 | 5.18 | 1.89 | 5.49 | 2.52 | 3.96 |
| AATACAGGGTCTTCGTAGGCCAGAGTACGCACAG | 0.0875 | 0.764 | 0.236 | 0.68 | -0.584 | -0.0215 | -0.304 | 0.585 | 0.404 | 0.544 |
